Screening data from PubChem BioAssay.
NOD2-RIPK2 inh: NOD2-RIPK2 binding disruptors in cells, primary screen, fluorescence, CHO cells, BLA complementation | CCF4 ratio | Receptor-interacting serine/threonine-protein kinase 2 (Homo sapiens), O43353 | inhibition, % at 4.98 µM | hit rate 0.38% among 360,000; in the data active means inhibition above about 21%
TLR9-MyD88 block: inhibitors of TLR9-MyD88 association in cells, primary screen, cell-based, CHO, BLA complementation, fluorescence; Toll-like receptor 9 (Homo sapiens) + Myeloid differentiation primary response protein …; AID 504734, 2011; inhibition, % at 4.98 µM; hit rate 0.21% among 340,000; CCF4 FRET ratio;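 active means inhibition above the mean over all tested compounds plus 3 SD, cut at about 21% in these data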
ABHD5-PLIN5 inh: ABHD5-PLIN5 interaction inhibitors, primary screen, cell lysate, split luciferase complementation, luminescence; Perilipin-5 (Homo sapiens) + 1-acylglycerol-3-phosphate O-acyltransferase ABHD5 (Homo …; Split G. princeps luciferase complementation, 4 h; inhibition, % at 4 µM; hit rate 0.78% among 360,000; AID 602281, 2012;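 active means inhibition above the mean inhibition across every tested compound plus 3 SD, cut at about 22% in these data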
Target sequence (Q00G26 whole entry, looked up): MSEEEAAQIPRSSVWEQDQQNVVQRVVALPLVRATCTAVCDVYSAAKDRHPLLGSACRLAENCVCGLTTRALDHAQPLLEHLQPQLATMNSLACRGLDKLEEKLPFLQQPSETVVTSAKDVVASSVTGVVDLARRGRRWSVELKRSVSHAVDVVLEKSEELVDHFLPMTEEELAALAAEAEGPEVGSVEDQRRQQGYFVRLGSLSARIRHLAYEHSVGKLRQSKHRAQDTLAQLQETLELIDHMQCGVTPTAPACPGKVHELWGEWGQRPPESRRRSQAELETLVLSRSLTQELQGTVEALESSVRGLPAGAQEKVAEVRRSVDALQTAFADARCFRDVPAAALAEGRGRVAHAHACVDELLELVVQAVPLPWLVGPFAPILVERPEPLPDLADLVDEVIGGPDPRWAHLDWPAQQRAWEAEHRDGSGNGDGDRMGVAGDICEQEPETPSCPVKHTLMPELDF
Target sequence (Q8WTS1 whole entry, looked up): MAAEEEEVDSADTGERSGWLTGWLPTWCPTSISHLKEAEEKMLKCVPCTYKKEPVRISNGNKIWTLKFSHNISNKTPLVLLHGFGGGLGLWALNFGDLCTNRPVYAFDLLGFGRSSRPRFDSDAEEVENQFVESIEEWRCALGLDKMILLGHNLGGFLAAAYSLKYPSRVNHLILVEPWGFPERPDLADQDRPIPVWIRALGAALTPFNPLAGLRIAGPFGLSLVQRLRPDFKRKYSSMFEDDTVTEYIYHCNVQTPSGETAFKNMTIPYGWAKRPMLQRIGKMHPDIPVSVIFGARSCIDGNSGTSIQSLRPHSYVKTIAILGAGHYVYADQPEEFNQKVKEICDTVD
TLR4 MyD88 comp: inhibitors of TLR4-MyD88 association in cells, primary screen, cell-based, HeLa CL3-4, BLA complementation, FRET ratio; HeLa CL3-4 TLR4/MyD88 BLA complementation; inhibition, % at 8.4 µM; hit rate 0.18% among 200,000; AID 861, 2007; Toll-like receptor 4 (Homo sapiens) + Myeloid differentiation primary response protein …; in the data active means inhibition above about 25%
PRMT1 FP inh: PRMT1 methyltransferase inhibitors, primary screen, biochemical, fluorescence polarization | Protein arginine N-methyltransferase 1 (Homo sapiens), Q99873 | recombinant PRMT1, activity-based probe fluorescence polarization | inhibition, % at 2.79 µM | hit rate 1.3% among 370,000 | AID 652257, 2013;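 active means inhibition above about 21% made by adding two undisclosed values, limit read from the data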
rCAG binder: binders of r(CAG) RNA repeats, primary screen, biochemical, fluorescence | r(CAG) RNA repeat, TO-PRO-1 dye displacement fluorescence | AID 651821, 2012 | inhibition, % at 3 µM | hit rate 1.3% among 370,000;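 active means inhibition above the plate cutoff, the mean of all test compounds on that plate plus 3 SD, cut at about 35% in these data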;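 further: higher means more dye released from RNA so lower well fluorescence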
A number is an active result; 0 = inactive; - = not tested or not shown. Only some compounds are listed: those with a hit (about 3.3% of all), similar ones and a draw of the others.

SMILES | NOD2-RIPK2 inh | TLR9-MyD88 block | ABHD5-PLIN5 inh | TLR4 MyD88 comp | PRMT1 FP inh | rCAG binder
COc1ccc(N(C(C)=O)S(=O)(=O)c2cccc3cccnc23)cc1 | 0 | 0 | 0 | 0 | 0 | 0
Nc1sc2c(c1C(=O)NCCc1ccccc1)CCCC2 | 0 | - | 0 | - | 36 | 0
O=C(NN1C(=O)/C(=C/c2cccs2)SC1=S)c1ccccc1 | 0 | 0 | 0 | 0 | - | -
C#CCOCCOCCOCCNc1nc(N2CCOCC2)nc(N2CCN(C(=O)CCCCCCCCCCNC(=O)[C@@H](CCSC)n3cc(CCO)nn3)CC2)n1 | 0 | 0 | 0 | - | 0 | 0
CCOC(=O)C1=C(C)N=c2s/c(=C/c3ccc(OCC(=O)O)cc3)c(=O)n2C1c1ccc(SC)cc1 (configuration not stated) | 0 | 0 | 0 | - | - | -
O=C1CNC(=O)/C1=C\N1CCN(C(c2ccccc2)c2ccccc2)CC1 | 0 | 0 | 0 | 0 | 0 | 0
COc1ccccc1C(CNC(=O)c1cccc(S(=O)(=O)N2CCCc3ccccc32)c1)N(C)C (configuration not stated) | 0 | 0 | 0 | - | 0 | 0
O=C(O)COc1cccc(/C=C2/SC(=S)N(Cc3ccccc3)C2=O)c1 | 0 | 0 | 0 | - | 0 | 52
CCc1cccc(NC(=O)Cn2c(=O)c3cccn3c3ccccc32)c1 | 0 | 0 | 0 | - | 0 | 0
N=C1/C(=C\c2coc3ccc(O)cc3c2=O)C(=O)N=C2SC=CN12 | 0 | 0 | 0 | - | 31 | 0
CCN(CC)C(=O)c1sc2nc(N3CCOCC3)c3c(c2c1N)CCCC3 | 0 | 0 | 0 | 0 | 24 | 0
CC(=O)c1c(OCC(=O)O)ccc2c(C)cc(=O)oc12 | 0 | 0 | 0 | 0 | 0 | 0
Cc1ccc(C(=O)N2CCCC2(C)C(=O)NCC(C)C)cc1F (configuration not stated) | 0 | - | 0 | - | 0 | 0
CCOc1ccc(C(=O)CC(C(=O)O)N2CCCCC2)cc1 (configuration not stated) | 0 | 0 | 84.8 | - | - | -
O=C(OCC#CCSc1nnc(-c2c[nH]c3ccccc23)o1)c1ccc(F)cc1 | - | - | - | - | 0 | -
C#CCOCCOCCOCCNc1nc(N2CCN(C(=O)[C@H](Cc3ccc(O)cc3)n3cc([C@@H](N)C(C)CC)nn3)CC2)nc(N2CCN(C(=O)[C@H](Cc3cc4ccccc4[nH]3)n3cc([C@@H](N)C(C)CC)nn3)CC2)n1 (some centres not stated) | 0 | 0 | 24.6 | 0 | - | -
CCn1cnc2cc(NC(=O)c3ccc(C)cc3)ccc21 | 0 | 0 | 0 | - | 0 | 0
C/C(CC(=O)NC1CCCC1)=N\NC(=O)Cc1cccs1 | 0 | 0 | 63 | 0 | 0 | 0
Fc1ccc(CNC(=S)NC2CCCC2)cc1 | 0 | 0 | 0 | 0 | 0 | 0
Cn1c2ccc(F)cc2c2ncn(Cc3ccco3)c(=O)c21 | 0 | 0 | 0 | 0 | 22 | 0
O=C(CCCN1C(=O)/C(=C/c2ccc3c(c2)OCO3)SC1=S)Nc1cccc(C(=O)O)c1 | 0 | 0 | 0 | - | 0 | 51
COc1ccccc1-c1nc(S(=O)(=O)c2ccccc2)c(N2CCOCC2)o1 | 0 | 0 | 22 | - | 0 | 0
COc1ccc(C(=O)COC(=O)c2ccccc2NS(=O)(=O)c2ccc(O)c([N+](=O)[O-])c2)cc1 | 0 | 0 | 0 | - | 0 | 92
CC1CCC(NC(=O)c2nn(C)c3c2CSc2ccccc2-3)CC1 (configuration not stated) | 0 | 0 | 0 | - | 22 | 0
Cc1oc2cc([N+](=O)[O-])c(O)c([N+](=O)[O-])c2c1C(=O)c1ccc(Cl)cc1 | 0 | 0 | 0 | - | 0 | 36
SMILES | NOD2-RIPK2 inh | TLR9-MyD88 block | ABHD5-PLIN5 inh | TLR4 MyD88 comp | PRMT1 FP inh | rCAG binder
COc1cccc2cc(C(=O)N3CC(C)OC(C)C3)c(=O)oc12 (configuration not stated) | 0 | 0 | 0 | - | 0 | 0
O=C(CC[C@H]1O[C@@H](n2cnc3c(NC(=O)c4ccccc4)ncnc32)[C@H](O)[C@@H]1O)NCc1ccc2c(c1)OCO2 | 0 | - | 0 | - | 0 | 0
CCc1nnc(NS(=O)(=O)c2ccc(NC(=O)/C=C/C(=O)O)cc2)s1 | 0 | 0 | 0 | - | 0 | 0
C=CCN1C(=O)/C(=C2/Sc3ccccc3N2CCCS(=O)(=O)O)SC1=S | 0 | 0 | 0 | 0 | 0 | 85
Cc1cc(C(=O)NCc2ccco2)on1 | 0 | 0 | 0 | 0 | 24 | 0
Cc1ccc(C(=O)Nc2cccc(C(F)(F)F)c2)cc1NC(=O)c1csc(-c2ccncc2)n1 | 0 | 0 | 0 | - | - | -
O=C(CCC1CCCCC1)NCCS(=O)(=O)N1CCN(c2ccc(F)cc2)CC1 | 0 | 0 | 0 | - | 0 | 0
Cc1oc(-c2ccccc2F)nc1CSCC(=O)NC1CCCC1 | 0 | 0 | 0 | - | 24 | 0
Nc1ccc(/C=C/C(=O)c2ccco2)cc1 | 0 | 0 | 0 | 0 | 0 | 0
CC1(Cc2cc(Cl)ccc2C(F)(F)F)C(=O)Nc2cc(C(F)(F)F)ccc21 (configuration not stated) | 0 | - | 0 | - | 0 | 0
CCOC(=O)c1c(NC(C)=O)sc2c(O)c(Br)cc(Br)c12 | 0 | 0 | 0 | 0 | 0 | 44
O=C(NCc1ccncc1)[C@@H]1CCCN1C(=O)[C@@H]1CCCN1C(=O)c1cccc2ccccc12 | 0 | - | 0 | - | 0 | 0
COc1ccc(Nc2nc3cc(C)ccc3cc2C#N)c(OC)c1 | 0 | 0 | 0 | 0 | 0 | 0
Cc1ccc2[nH]c3c(c2c1)CN(C(=O)CN(C)CC1OCCO1)CC3 | 0 | 0 | 0 | 0 | 22 | 0
O=C(O)c1cccc(NC(=S)NC(NC(=O)c2ccccc2[N+](=O)[O-])C(Cl)(Cl)Cl)c1 (configuration not stated) | 0 | 0 | 0 | 0 | 0 | 0
Cc1nc2c(OCCN3C(=O)c4ccccc4C3=O)cccn2c1N(C)C(=O)CCC1CCCC1 | 0 | - | 0 | - | 0 | 0
O=C(C[n+]1ccc(C(=O)N/N=C/c2ccc(OCc3ccccc3)cc2)cc1)c1ccccc1 | 0 | 0 | 26 | 0 | 0 | 0
COc1ccc(Cl)cc1NC(=O)CSc1nc2sccc2c(=O)[nH]1 | 0 | 0 | 0 | 0 | 0 | 45
CC[C@H](C)[C@H]1CNC(=S)N1CC1CCN(CCC(C)C)CC1 | 0 | 0 | 0 | - | 0 | 0
O=C(COC(=O)c1ccc(O)cc1)Nc1ccccc1[N+](=O)[O-] | 0 | 0 | 0 | 0 | 0 | 0
CCOC(=O)c1c(C)n(C)c2cc([N+](=O)[O-])c(O)c([N+](=O)[O-])c12 | 0 | 0 | 0 | - | 0 | 0
Cc1ccc(S(=O)(=O)N2[C@@H](c3cccc(Cl)c3)C(C(=O)O)=CC[C@H]2c2cccc(Cl)c2)cc1 | 0 | 0 | 0 | - | 0 | 0
Cc1ccc(-c2nc3ccc(Br)cn3c2Cc2cccc(Cl)c2)cc1 | 0 | - | 0 | - | 0 | 0
O=C(/C=C/c1cccs1)NC(=S)NNC(=O)c1ccccc1O | 0 | 0 | 0 | 0 | 0 | 38
Cc1ccc(-c2csc(NC(=O)c3cccc(N4C(=O)CCC4=O)c3)n2)o1 | 0 | 0 | 22 | 0 | - | -
Cc1ccc(S(=O)(=O)NC(=O)Nc2ccc(N(C)C)cc2)cc1 | 0 | 0 | 0 | - | 26 | 0
O=C(NCc1cccnc1)/C(=C/c1ccc(-c2cccc(C(F)(F)F)c2)o1)NC(=O)c1ccccc1 | 0 | 0 | 0 | 0 | 0 | 0
CC1CCCN(Cc2c(O)ccc3c2O/C(=C\c2ccco2)C3=O)C1 (configuration not stated) | 0 | 0 | 0 | 0 | 22 | 0
COc1cccc(NC(=O)CSc2nc(O)c(C)c(=O)n2-c2ccc(C)cc2)c1 | 0 | 0 | 0 | - | 24 | 0
CC(C)C1OC2(C)OC(=N)C1(C#N)C(C#N)(C#N)C2c1ccccc1 (configuration not stated) | 0 | 0 | 0 | 0 | 25 | 0
